Bioassay records: PubChem BioAssay, The Scripps Research Institute Molecular Screening Center
TTR transcr act: activators of transthyretin transcription | SH-SY5Y TTR promoter Gaussia luciferase, luminescence; 100% = recombinant luciferase protein wells | activation, % at 16.7 µM | 92,000 tested, 1.3% active | AID 1117267;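 active means activation above the mean of all tested compounds plus 3 SD, cut at about 9.5% in these data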;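 further: cells exposed to compounds for one day before reading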
HuH7 TTR inh: counter-screen for TTR activators: TTR transcription inhibitors in HuH7 cells; HuH7 TTR promoter-Gaussia luciferase reporter, luminescence; 1,100 tested, 4% active; inhibition, % at 16.7 µM; shares compounds with TTR transcr act;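 active means average inhibition above the solvent-only control wells' mean plus 3 SD, cut at about 15% in these data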;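 further: inhibitors lower well luminescence so higher value means more inhibition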
TTR act confirm: human TTR transcription activation, confirmation. shares compounds with TTR transcr act. SHSY5Y TTR promoter Gaussia luciferase, luminescence; 100% = purified Lucia enzyme wells, no cells. activation, % at 16.7 µM. 1,100 tested, under 10 active;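 active means mean activation above a set limit taken from the earlier primary screen, cut at about 11% in these data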
Of the large screens only hits and unclear results are named; the others gave an inactive call (follow-up assays come after a bar, where shown). The entries come from a sample that favours hits as a whole.

O=C(NC1CC1)c1ccc2c(c1)N(Cc1ccc(Cl)cc1)CCS2	none
O=C(CN1C(=O)C2CC=CCC2C1=O)N1CCN(c2ccc([N+](=O)[O-])cc2)CC1 (stereo unspecified)	none
Cc1sc2ncn(CC(=O)N3CCN(c4ccccn4)CC3)c(=O)c2c1S(=O)(=O)N1CCC(C)CC1	none
Cc1ccccc1C(=O)NCC(=O)NNC(=O)c1cccc(Cl)c1	TTR transcr act 19 | HuH7 TTR inh inactive | TTR act confirm inactive
CNCCCNC(=O)c1ccc(/C=N/O)nc1	none
CN(C)S(=O)(=O)c1ccc2[nH]cc(/C=C/c3nc4ccccc4c(=O)n3-c3ccccc3)c2c1	none
O=C(NNC1CC(=O)N(c2ccc(Cl)cc2)C1=O)c1ccccn1 (stereo unspecified)	none
CCn1cnc2c1c(=O)n(CC(=O)Nc1ccc3c(c1)OC(F)(F)O3)c(=O)n2Cc1ccccc1	none
COc1ccc2ccccc2c1/C=N/NC(=O)c1ccccc1F	none
Cc1ccc(NC(=O)C(=O)NNC(=O)c2ccccc2C)cc1Cl	TTR transcr act 11
Cc1nc(NC(=O)C2CC2)sc1C(=O)Nc1cccc(Cl)c1	none
COc1ccc(NC(=O)/C=C/C(=O)O)c(OC)c1	none
Cc1cccc(N2CCN(S(=O)(=O)c3ccc4c(c3)CC(=O)N4C)CC2)c1C	TTR transcr act 14 | HuH7 TTR inh inactive | TTR act confirm inactive
CCn1c(COc2cccc(C)c2)nnc1SCC(=O)N1CCCC1	none
Cc1ccc(C)c(NC(=O)COc2cccc3c2CCN(Cc2ccccc2)C3=O)c1	none
COC(=O)c1cccc(NC(=O)c2cccc([N+](=O)[O-])c2)c1	none
CC[C@@H](C)[C@H](NC(=O)OCc1ccccc1)c1nnc([C@@H](NC(=O)OCc2ccccc2)[C@@H](C)CC)o1	TTR transcr act 11
COC(=O)CCCc1nc2ccccc2s1	none
O=C(NC12CC3CC(CC(C3)C1)C2)c1ccco1	none
CCC(=O)NC(=S)Nc1ccc(NC(=O)COc2ccccc2)cc1	none
O=C(Nc1ccc2c(c1)[C@H]1C[C@@H](CC(=O)N3CCOCC3)O[C@@H](CO)[C@H]1O2)C1CCOCC1	none
O=C(CCCC1=NS(=O)(=O)c2ccccc2N1)N1CCN(c2ccc([N+](=O)[O-])cc2)CC1	TTR transcr act 9.7 | HuH7 TTR inh inactive | TTR act confirm inactive
CCOC(=O)[C@@H]1[C@H]2COc3ccc(Br)cc3[C@H]2N2C(=O)N(c3ccc(Cl)cc3)C(=O)[C@]12C	none
CCCNC(=O)COCc1cc(-c2ccc3c(c2)OCO3)on1	none
CCCn1c(=O)c(C(=O)NCc2ccccc2)c(O)c2ccccc21	none
Cc1c(-c2nc(-c3cccnc3)no2)cccc1[N+](=O)[O-]	none
O=C(NC1CCCc2c1cnn2-c1ccc(F)cc1F)c1ccccc1 (stereo unspecified)	none
Cc1noc(C)c1C(=O)NCCC1=CCCCC1	none
Nc1nc(SCC(=O)Nc2cccc(Oc3ccccc3)c2)n[nH]1	none
COc1ccccc1NC(=O)NNC(=O)c1cc2ccccc2cc1O	none
COCCn1c(SCC(=O)Nc2cccc(S(N)(=O)=O)c2)nc2ccccc21	none
Cc1cccc(Cl)c1NC(=S)N1CCN(c2ccc([N+](=O)[O-])cn2)CC1	none
COc1ccc(-c2nc3c4ccccc4ccn3c2Cc2cccc(Cl)c2)cc1OC	none
CCc1nccn1CCC(=O)N1CCCC(Nc2ccc(C(C)C)cc2)C1 (stereo unspecified)	none
COc1ccc(-c2noc(-c3ccoc3C)n2)cc1OC	none
CN1CCN(c2nc(-c3cccs3)nc3ccccc23)CC1	none
c1ccc(-c2cc(-c3ccncc3)nc3ccc4ccccc4c23)cc1	TTR transcr act 10.8 | HuH7 TTR inh inactive | TTR act confirm inactive
O=C(O)c1ccc2c(c1)N(Cc1ccccc1)C(=O)c1ccccc1S2=O (stereo unspecified)	none
CC[C@]1(C(=O)OC)[C@H]2C(=O)N(C)C(=O)[C@H]2[C@H]2CN(C)C(=NC)N21	none
COc1ccc2nc3n(c(=O)c2c1)-c1ncccc1C(=O)NC3Cc1ccccc1 (stereo unspecified)	none
O=C(NNC(=O)c1cc(-c2ccc(Br)cc2)nc2ccccc12)c1csc(N2CCOCC2)n1	none
COC(OC)c1ccc(C#N)c(=O)[nH]1	none
COc1cc(/C=N/N=C2/NC(=O)C(c3ccccc3)S2)ccc1O (stereo unspecified)	none
CC(C)NC(=O)CSc1nnc(-c2ccc3ncccc3c2)n1C	none
C=CCNC(=O)/C(=C/c1cn(-c2ccccc2)nc1-c1cccc([N+](=O)[O-])c1)NC(=O)c1ccccc1	none
CCCc1c(C(=O)NNc2ccccc2OC)cnn1-c1ccccc1	TTR transcr act 12 | HuH7 TTR inh inactive | TTR act confirm inactive
CC1CCN(N=Nc2nc3c([nH]2)c(=O)n(C)c(=O)n3C)CC1	none
CCOc1ccc(OCCCCNC(C)(C)C)cc1	none
Cc1ccc(CCNC(=O)CCNS(=O)(=O)c2ccc3c(c2)c(=O)n(C)c(=O)n3C)cc1	TTR transcr act 9.9 | HuH7 TTR inh inactive | TTR act confirm inactive
CCc1ccc(-c2nc(NC(=O)c3ccc(OCC(=O)Nc4ccc(F)cc4)c(OC)c3)sc2C)cc1	none
Cc1ccc2ccc3cccnc3c2n1	none
C[C@@H]1C(=O)O[C@@H]2CC34[C@H]5C[C@@H](C(C)(C)C)C36[C@H](OC(=O)[C@@H]6O)OC4(C(=O)O5)[C@@]12O (stereo partly specified)	TTR transcr act 23 | HuH7 TTR inh inactive | TTR act confirm inactive
Cc1ccc(S(=O)(=O)N(C)C)cc1NC(=O)C1CCCC1	TTR transcr act 11 | HuH7 TTR inh inactive | TTR act confirm inactive
O=C(O)c1ccc(-c2nc3scc(-c4ccccc4)c3c(=O)[nH]2)cc1	none
CCOC(=O)Cc1csc(NC(=O)CSc2nnnn2-c2ccc(F)cc2)n1	none
Cn1c(SCCN2CCCCC2)nnc1-c1ccccc1Br	TTR transcr act 14 | HuH7 TTR inh inactive | TTR act confirm inactive
Cn1cnnc1SCc1ccc(C(=O)NN)cc1	none
N/C(CN1CCSCC1)=N\OCc1c(F)cccc1Cl	none
COc1ccc(CNC(=O)Cn2cc([N+](=O)[O-])cn2)cc1	none
O=C(CCl)c1cc2c3c(c1)CC(=O)N3CCC2	TTR transcr act 11.1 | HuH7 TTR inh 75.5 | TTR act confirm inactive
CN(CC(=O)NCC1COc2ccccc2O1)S(=O)(=O)c1ccc(Cl)cc1 (stereo unspecified)	none
COc1ccc(C(=O)Nc2ccccc2C(=O)O)cc1Cl	TTR transcr act 78 | HuH7 TTR inh inactive | TTR act confirm inactive
COc1ccccc1NC(=O)CC(c1ccc(F)cc1)c1ccco1 (stereo unspecified)	none
Cc1ccc(CC(=O)OCC(=O)NC2CCCC(C)C2C)cc1C (stereo unspecified)	none
Cc1ccc(C(=O)N2CCCC(N3CCN(c4cccc(C(F)(F)F)c4)CC3)C2)s1 (stereo unspecified)	none
CC(C)Oc1cc2ccccc2cc1CNC[C@H]1O[C@@H](n2cnc3c(N)ncnc32)[C@H](O)[C@@H]1O	none
O=C(c1cccc(Br)c1)N1CCN(C(=O)N2CCOCC2)CC1	none
COc1cc(NC(=O)c2cc(C)on2)cc(C(=O)Nc2cccc(C(F)(F)F)c2)c1	none
O=C(COC(=O)c1ccc(Br)o1)NCC1CCCCC1	none
